Screens (PubChem)
USP1 inh: inhibitors of human USP1/UAF1 deubiquitinase; O94782; recombinant USP1/UAF1, Ub-Rhodamine cleavage fluorescence; Potency, µM (series often up to 57.1 µM), inactives show at the highest dose activity change, negative = inhibition, hits mostly inhibitors; hit rate 0.23% among 390,000; AID 743255; also: % is scaled to controls: 0 for no effect and ±100 for the full control effect; nearly all actives have a fitted effect of over 60% in size
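High-throughput fluorogenic screen: 1nM USP1/UAF1 complex, Ub-Rho substrate 150nM final, 50mM HEPES pH 7.8 with 0.5mM EDTA, 0.1 mg/ml BSA, 1mM TCEP and 0.01% Tween-20.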
EPAC2 agonist: activates human EPAC2 exchange factor; Q8WZA2; hit rate 0.079% among 360,000; Potency, µM (highest dose often 154 µM), for the others: at the highest dose activation, actives largely listed as activators; EPAC2 activation, biochemical qHTS; response scale: 100% = 6.5 mM cAMP response; also: nearly all actives have a fitted effect of over 50% in size
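Compounds were added across a concentration range to EPAC2 (100 nM), RAP1B-BODIPY-GDP (250 nM) and GDP (50 uM). After 5 min at room temperature, fluorescence was recorded at 5-min intervals for 30 min.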
EPAC1 ag: activates human EPAC1 exchange factor; Potency, µM (highest dose often 154 µM), inactives show at the top dose activation, hits mostly activators; hit rate 0.073% among 360,000; AID 720707; EPAC1 agonist qHTS, biochemical assay; response scale: 100% = response to 6.5 mM cAMP; also: nearly all actives have a fitted effect of over 60% in size
Target sequence (O95398 whole entry, looked up): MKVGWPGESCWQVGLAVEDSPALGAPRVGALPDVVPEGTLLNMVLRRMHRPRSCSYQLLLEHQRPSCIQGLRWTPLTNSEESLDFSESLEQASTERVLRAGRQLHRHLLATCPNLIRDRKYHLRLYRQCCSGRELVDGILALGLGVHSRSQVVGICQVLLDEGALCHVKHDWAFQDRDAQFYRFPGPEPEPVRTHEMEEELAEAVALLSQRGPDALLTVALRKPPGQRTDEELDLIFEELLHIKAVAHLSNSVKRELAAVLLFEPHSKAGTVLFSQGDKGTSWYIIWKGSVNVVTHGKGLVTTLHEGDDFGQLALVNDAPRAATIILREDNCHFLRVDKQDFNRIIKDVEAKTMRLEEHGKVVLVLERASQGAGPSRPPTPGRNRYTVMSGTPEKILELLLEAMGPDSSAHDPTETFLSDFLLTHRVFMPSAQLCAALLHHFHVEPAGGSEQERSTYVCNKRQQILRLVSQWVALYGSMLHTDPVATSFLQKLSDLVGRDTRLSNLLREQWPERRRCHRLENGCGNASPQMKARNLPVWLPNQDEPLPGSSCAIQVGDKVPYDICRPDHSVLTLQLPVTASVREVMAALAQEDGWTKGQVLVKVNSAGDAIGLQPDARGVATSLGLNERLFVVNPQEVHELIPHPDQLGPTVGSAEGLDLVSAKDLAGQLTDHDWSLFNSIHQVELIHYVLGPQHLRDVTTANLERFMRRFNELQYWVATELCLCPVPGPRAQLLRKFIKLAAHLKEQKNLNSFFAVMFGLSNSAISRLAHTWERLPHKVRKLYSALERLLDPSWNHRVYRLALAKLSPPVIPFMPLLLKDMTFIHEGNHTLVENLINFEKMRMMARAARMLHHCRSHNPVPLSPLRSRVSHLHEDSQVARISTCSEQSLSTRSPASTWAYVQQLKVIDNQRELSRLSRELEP
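Nucleotide exchange assay: 100 nM EPAC1 with 250 nM Rap1B loaded with BODIPY-GDP and 50 uM GDP, room temperature. Fluorescence (480/540 nm) read every 5 min for 30 min; signal change normalized to 6.5 mM cAMP as full agonist.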
EPAC2 antag: antagonists of human EPAC2; hit rate 0.18% among 360,000; EPAC2 GEF exchange of Rap1B-BODIPY-GDP, fluorescence; Q8WZA2; Potency, µM (doses to about 114 µM), for the others: at the highest dose activity, negative = inhibition, most hits filed as inhibitors; also: % is scaled to controls: 0 for no effect and ±100 for the full control effect; nearly all actives have a fitted effect of over 45% in size
EPAC1 antag: EPAC1 (human) antagonism. Potency, µM (top dose mostly 115 µM), inactives show at the top dose activity change, negative = inhibition, most hits filed as inhibitors. AID 720709. EPAC1 GEF assay, Rap1b-BODIPY-GDP exchange fluorescence. hit rate 0.14% among 360,000. O95398;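 also: plate controls were vehicle for no effect and positive control for full effect; nearly all actives have a fitted effect of over 50% in size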
* hit, by the source's call; ? = inconclusive; nt = no result shown. Shown are actives, neighbours in structure and some others; about 0.49% of the full set was active somewhere. Calls follow the shape of the dose curve; as a rule, active = well fitted curve in the direction sought with a large enough effect; inconclusive = small, poorly fitted or top-dose-only effect, or another doubt; inactive = no such curve, though single readings can be large; an effect the other way counts as inactive or inconclusive. Potency is read from the fitted curve at half-maximal effect.

SMILES | USP1 inh | EPAC2 agonist | EPAC1 ag | EPAC2 antag | EPAC1 antag
O=C(Cn1c(SCC(=O)Nc2ccc(F)cc2)nc2ccccc21)NCc1ccccc1Cl | -13% | nt | nt | nt | nt
O=C1c2cccc3cccc(c23)C(=O)N1c1ccc(O)cc1 | -24% | 7% | 10% | -8% | -16%
Oc1c(C(c2ccccc2F)N2CCOCC2)sc2nc(-c3ccco3)nn12 (stereo not drawn) | -7% | nt | nt | nt | nt
CSc1cccc(N2CC(C(=O)Nc3cccc(S(=O)(=O)N4CCCC4)c3)CC2=O)c1 (stereo not drawn) | -21% | 9% | 50µM* | 5% | -5%
CC[C@@]1(c2ccccc2OC)ON(c2ccccc2C(F)(F)F)C1=O | -32% | 1% | -8% | 14µM* | -22%
CCN(CC)c1ccc2nc3c4ccccc4c(=O)cc-3oc2c1 | -25% | 10% | 11% | 0% | -2%
O=C(N[C@H](Cc1ccc(Cl)cc1)C(=O)O)OCC1c2ccccc2-c2ccccc21 | -17% | -13% | -23% | ? | 50µM*
COc1ccc(-c2noc(N3CCC(C(=O)Nc4ccccc4Cl)CC3)n2)cc1 | -7% | 4% | -17% | 9% | -8%
Cc1cccc(C)c1Nc1c(-c2ccsc2)nc2cccc(C)n12 | -11% | nt | nt | nt | nt
Cc1ccc(Sc2ccc(S(=O)(=O)Nc3ccc(C(=O)O)cc3)cc2)cc1C | -23% | -3% | -6% | ? | 71µM*
Cc1cc(C(=O)c2cccs2)c(N)s1 | -27% | -1% | 2% | -1% | 1%
Cc1cccc(NC(=O)C(=O)NCC(c2cccnc2)N2CCOCC2)c1 (stereo not drawn) | -9% | nt | nt | nt | nt
CCOc1cc(CNc2ccc(N3CCCC3)cc2)cc(Cl)c1OC | 28µM* | 0% | -13% | 0% | 5%
COc1ccc(N=Cc2cc(Cc3ccccc3Cl)cc([N+](=O)[O-])c2O)cc1OC | ? | 7% | -8% | -11% | -16%
Cc1cccc(N(Cc2ccccc2)C(=O)CSC(C)C(=O)Nc2cc(C)on2)c1 (stereo not drawn) | -10% | 5% | 112µM* | -7% | -12%
Cc1cccc(N2C(=O)c3cccc4cccc(c34)C2=O)c1 | -23% | -2% | -6% | 5% | -1%
CCOc1cc(-c2nnc(SCC(=O)Nc3ccc(F)c(F)c3)nc2-c2ccc(OC)c(OCC)c2)ccc1OC | 0% | nt | nt | nt | nt
O=C1C(Nc2ccccc2)=C/C(=N/S(=O)(=O)c2cccs2)c2ccccc21 | 2.5µM* | 11% | -3% | -32% | -3%
CCCCCn1c(NC(=O)c2ccco2)c(S(=O)(=O)c2ccc(C)cc2)c2nc3ccccc3nc21 | ? | 19% | 10% | -4% | ?
CCOc1cccc(CNc2ccc(O)cc2)c1OCc1ccccc1Cl | ? | -15% | 15% | -8% | 28µM*
COc1cccc(C2C(C(=O)Nc3ccccc3OC)=C(C)Nc3nc(-c4ccco4)nn32)c1 (stereo not drawn) | -21% | nt | nt | nt | nt
O=C(O)c1ccccc1NS(=O)(=O)c1ccc(N/N=C/c2ccc(O)c(O)c2)c([N+](=O)[O-])c1 | ? | -25% | -14% | 56µM* | 16µM*
Cc1cccc(NC2=C(NCCO)C(=O)c3ccccc3C2=O)c1 | 32µM* | 12% | 7% | -5% | 25%
CCS(=O)(=O)c1ncc(Cl)c(C(=O)N(Cc2ccccc2)c2ccc(OC)cc2)n1 | -19% | nt | nt | nt | nt
O=C(NCCc1cccs1)c1ccc(Cn2c(SCc3ccc(F)cc3)nc3cccnc32)cc1 | -26% | nt | nt | nt | nt
SMILES | USP1 inh | EPAC2 agonist | EPAC1 ag | EPAC2 antag | EPAC1 antag
O=C1CCSC2(C(=O)N(Cc3ccc(F)cc3)c3ccccc32)N1c1cccc(F)c1 (stereo not drawn) | -15% | nt | nt | nt | nt
O=c1ccc2cc(S(=O)(=O)NCc3ccc(Cl)cc3)ccc2[nH]1 | -13% | nt | nt | nt | nt
Cc1c(-c2nnc(SCC(=O)Nc3ccccc3F)o2)nnn1-c1ccc(F)cc1 | -3% | nt | nt | nt | nt
O=C(N/N=C/c1ccc(OC(=O)c2ccccc2Cl)cc1)c1cc(O)cc(O)c1 | -12% | 24% | -4% | -19% | 71µM*
Cc1ccc(S(=O)(=O)N2[C@@H](c3ccc(Br)cc3)C(C(=O)O)=CC[C@H]2c2ccc(C(C)C)cc2)cc1 | -9% | 5% | 3% | ? | 56µM*
CCn1nc([N+](=O)[O-])c(C(C#N)c2nc3cc(C(F)(F)F)ccc3s2)c(Cl)c1=O (stereo not drawn) | ? | -13% | -11% | -29% | ?
O=[N+]([O-])c1cc(-c2nc(-c3ccccc3)no2)ccc1N1CCOCC1 | -30% | nt | nt | nt | nt
CCn1c2ccccc2c2cc(NC(=O)c3ccc(=O)oc3)ccc21 | ? | 100µM* | 19% | 25% | 12%
O=C(CSc1nc2ccccc2nc1Cc1ccc(Cl)cc1)N1CCCc2ccccc21 | -12% | nt | nt | nt | nt
COCOCCn1cc(CN2CCS(=O)(=O)N(Cc3ccc(-c4ccc(C)cc4)cc3)C(CC(C)C)C2=O)nn1 (stereo not drawn) | -11% | 10% | -18% | ? | -9%
O=C(O)c1cccc(NC2=C(n3nnc4ccccc43)C(=O)c3ccccc3C2=O)c1 | 28µM* | 0% | -1% | -2% | -4%
O=C1C=C(NCCc2cc(Br)c(O)c(Br)c2)C(=O)c2ncccc21 | 3.5µM* | -1% | 15% | 79µM* | 50µM*
COC(=O)c1c(NC(=O)CCCOc2ccc(C)cc2)sc2c1C(C(=O)OC)CC2 (stereo not drawn) | -9% | nt | nt | nt | nt
N#Cc1c(SCC(=O)Nc2nncs2)sc2c(O)cc(=O)[nH]c12 | -10% | 7% | -9% | 1% | 89µM*
COc1ccc(C(CC(=O)NCc2ccc(Cl)cc2)N2Cc3ccccc3C2=O)cc1OC (stereo not drawn) | 3% | nt | nt | nt | nt
CCC(=O)OC1(C)C(=O)C2=COC(c3ccc(OC)cc3)=CC2=C(Br)C1=O (stereo not drawn) | 35µM* | 26% | 13% | 11% | ?
CC(=O)c1cc(C#N)c(N(C)Cc2ccccc2)nc1C | -11% | 14% | 13% | 50µM* | -28%
N#C/C(=C\c1ccc(Sc2ccc(Cl)cc2)o1)c1nc2ccccc2[nH]1 | ? | 100µM* | 8% | 36% | 7%
Cc1ccc(C)c(NC(=O)CSc2nc3nc(-c4cccs4)cc(C(F)(F)F)c3c(=O)[nH]2)c1 | ? | -6% | 1% | -5% | -22%
CCOC(=O)Nc1ccc(C)cc1NC(=O)OCC | -14% | 6% | -4% | 7% | 5%
COc1ccc2oc(C(=O)Nc3ccc(N4CCOCC4)cc3)c(C)c2c1 | -11% | -2% | 63µM* | 10% | ?
Cc1ccc([C@@H]2CC=C(C(=O)O)[C@H](c3ccc(C(C)(C)C)cc3)N2S(=O)(=O)c2ccc(C)cc2)cc1 | ? | -14% | -24% | ? | 28µM*
O=C(Cn1c(=O)oc2cc(Cl)ccc21)Nc1cccc(C(F)(F)F)c1 | -5% | nt | nt | nt | nt
Clc1ccccc1C1CC(c2ccccc2)=Nc2ccccc2N1 (stereo not drawn) | 50µM* | 7% | 9% | -23% | 17%
Cc1ccccc1C1=C/C(=C(\SS/C(C(=O)c2ccc(OCC(=O)O)c(Cl)c2Cl)=C2\C=C(c3ccccc3C)SS2)C(=O)c2ccc(OCC(=O)O)c(Cl)c2Cl)SS1 | 32µM* | -1% | 0% | 71µM* | 50µM*
